A549 tox: Nrf2 qHTS screen for inhibitors: counterscreen for cytotoxicity. AID 504648, 2011. actives 0.16% (n = 390,000). Potency, µM (titrated, usually from 46 µM), actives largely listed as inhibitors. A549 ARE-Fluc cells, CellTiter-Fluor viability, 18-24 h
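Cytotoxicity counterscreen: CellTiter-Fluor fluorescence was measured in A549 ARE_Fluc cells after 18-24 h of compound exposure in a concentration series. The subsequent BugLite luminescent read reports ARE-luciferase activity.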
Nrf2 inh: Nrf2 qHTS screen for inhibitors; actives 2.1% (n = 360,000); A549 ARE-Fluc reporter, luciferase luminescence, 18-24 h; Potency, µM (doses to about 46 µM), hits mostly inhibitors; also: nearly all actives have a fitted effect of over 60% in size
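Cells were seeded and rested 2 h, then exposed to compounds for 18-24 h. CellTiter-Fluor was read first as a viability measure. BugLite was added 15 min before the final luminescent read of ARE-luciferase activity in A549 cells.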
ELG1 repair inh: qHTS screen for small molecules that inhibit ELG1-dependent DNA repair in human embryonic kidney (HEK293T) cells expressing luciferase-tagged ELG1. Potency, µM (series often up to 46.1 µM), hits mostly inhibitors. actives 2.3% (n = 330,000). HEK293T ELG1-luciferase reporter, luminescence, 16 h; DNA damage induced by 5-fluorouridine; also: nearly all actives have a fitted effect of over 55% in size
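Overnight (16 hr) co-exposure of 2,000 cells/well to 5-fluorouridine and compound at 37 °C preceded detection. Luciferase was quantified via ONE-Glo luminescence; loss of signal denotes inhibition.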
Nrf2 ARE act: qHTS of Nrf2 Activators; AREc32 ARE-luciferase reporter (MCF7-derived line), luminescence, 24 h; Potency, µM (top dose mostly 46.1 µM), most hits filed as activators; actives 0.31% (n = 410,000); also: nearly all actives have a fitted effect of over 65% in size
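Luminescent ARE reporter assay in AREc32_Fluc cells: overnight plating at 37 deg C, 24 hr compound incubation, Steady-Glo added, 30 min RT before reading.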
A number is an active result; - = inactive; ? = inconclusive; . = no result shown; [ ] = remark or other dose. In the library only some 3.7% were active in any assay of this set; here they are far more common. Calls follow the shape of the dose curve; as a rule, active = well fitted curve in the direction sought with a large enough effect; inconclusive = small, poorly fitted or top-dose-only effect, or another doubt; inactive = no such curve, though single readings can be large; an effect the other way counts as inactive or inconclusive.

SMILES	A549 tox	Nrf2 inh	ELG1 repair inh	Nrf2 ARE act
Cc1csc(NC(=O)CSc2nc(C)nc3c2c(=O)n(C)c(=O)n3C)n1	-	?	21µM	-
CCc1ccc(C2c3c(-c4ccccc4O)n[nH]c3C(=O)N2Cc2ccncc2)cc1 (stereo not given)	-	-	.	-
O=C(NCc1ccco1)c1ccccc1NS(=O)(=O)c1ccc(Cl)s1	-	?	?	-
CCN(CC(=O)Nc1ccccc1C(F)(F)F)C(=O)c1ccc2[nH]c3c(c2c1)CC(C)CC3 (stereo not given)	?	26µM	?	-
O=C1CN(C(=O)COc2ccccc2)C(c2ccc(F)cc2)c2cc(Br)ccc2N1 (stereo not given)	?	-[9.27 µM]	.	-
NS(=O)(=O)c1ccc(CCNC(=O)CCCCCn2c(=S)[nH]c3ccc(Br)cc3c2=O)cc1	-	?	-	-
O=C(C[n+]1ccccc1)N/N=C/c1ccc(C(=O)O)cc1	-	-	-	-
COc1nc(N)c(C#N)c(-c2ccc(N(C)CCC#N)cc2)c1C#N	-	-	16.4µM	-
C/C(=N\NC(=S)NC1CCCCC1)c1ccc(OC(F)F)cc1OC(F)F	-	21µM	-	-
O=C(Cc1ccc(F)cc1)Nc1cccc(-c2cn3c(n2)SCC3)c1	-	-	16µM	-
COc1cc2c(cc1NC(=O)CCCN1C(=O)CCC1=O)oc1ccccc12	-	?	?	-
CCOCCN1CCN(c2c(C)c(C)nc3cc(-c4cc(OC)cc(OC)c4)nn23)CC1	-	-	16µM	-
CCOC(=O)c1cnc(SCC(=O)Nc2ccc(NC(C)=O)c(OC)c2)nc1N	-	?	-	-
CN(C)C(CNC(=O)c1ccc(S(=O)(=O)N(C)C)cc1)Cc1ccccc1 (stereo not given)	?	?	-	-
O=C(CSc1nnc(-c2ccco2)o1)N1c2ccccc2CCc2ccccc21	-	?	12µM	-
COc1ccc(-c2nc3ccc(C(=O)NCc4ccccc4)cc3nc2-c2ccc(OC)cc2)cc1	-	.	.	-
CSc1cccc(NC(=O)Cn2c(=O)n(Cc3ccccc3)c(=O)c3sc4ccccc4c32)c1	-	-	.	-
CSc1nc2nc3c(cc2c(=O)n1-c1ccccc1)COC(C)(C)C3	-	-	-	-
N#C/C(=C\c1ccc(F)cc1F)S(=O)(=O)c1ccccn1	-	-	-	-
COc1ccc(-c2noc(CSc3nnc(C)n3-c3ccc(F)cc3)n2)cc1	-	-	.	-
CCn1c(N2CCN(S(=O)(=O)c3ccccc3C(F)(F)F)CC2)nc2ccccc21	-	20.6µM	?	-
CCOC(=O)N1CCN(C(=O)c2oc3ccc(S(=O)(=O)N(CC)CC)cc3c2C)CC1	-	?	12µM	-
COc1cccc(-n2nnnc2SCC(=O)Nc2ccc3c(c2)OCCO3)c1	-	?	-	-
Cc1ccc(NC(=O)CSCn2nnc3c(=O)[nH]c(Cc4ccc(F)cc4)nc32)c(C)c1	-	-	.	-
CCCCCCn1c2c(c(=N)c3c1CCC3)CCC2	-	14.6µM	?	-
SMILES	A549 tox	Nrf2 inh	ELG1 repair inh	Nrf2 ARE act
O=[N+]([O-])/C(C(Cl)=C(Cl)Cl)=C(\Sc1ccccc1)N1CCCCC1	-	?	-	11µM
O=C(CCc1nc(-c2ccccc2)no1)NC1CCCCCC1	-	?	-	-
Cc1ccccc1CS(=O)(=O)c1nnc([C@H](Cc2ccccc2)NC(=O)OC(C)(C)C)o1	-[1.84 µM]	23µM	?	-
O=C(c1cc(-c2ccc(Br)cc2)n[nH]1)N1CCN(S(=O)(=O)c2ccc(Br)cc2)CC1	-	-	.	-
Cc1cccc(/C=C(\c2nc3ccccc3[nH]2)S(=O)(=O)c2ccccc2)c1	?	23.1µM	11.6µM	?
COc1cc2c(cc1OC)n(CC(=O)c1ccc(F)cc1)c(=O)n1nc(CCn3nc(C)cc3C)nc21	?	.	.	-
COc1ccc(-c2nc(SCC(=O)NC3CCCC3)c(-c3ccc(F)cc3)[nH]2)cc1	-	16.4µM	.	-
CC(c1ccccc1)N1C(=O)c2ccc(C(=O)NCc3cccnc3)cc2C1=O (stereo not given)	-	-	-	-
Cc1ccc(C(=O)Nc2ccc(Cl)c(-c3nc4ncccc4o3)c2)c(C)c1	-	?	.	-
CC1Cc2cc(-c3csc(NC(=O)Cc4cccs4)n3)ccc2N1S(C)(=O)=O (stereo not given)	-	?	4.6µM	-
COc1ccc(/C=C/C(=O)Nc2ccc(C)c(S(=O)(=O)N3CCOCC3)c2)cc1	-	23.1µM	20.6µM	-
Cc1ccc(C(=O)NC(C)c2ccc(-n3ccnc3)cc2)o1 (stereo not given)	-	-	-	-
Cc1ccc(N(C)S(=O)(=O)c2cc(-c3cnc(C4CC4)o3)ccc2C)cc1	-	?	16µM	-
COCCN(Cc1cc2ccc(C)c(C)c2nc1Cl)C(=O)N1CCOCC1	-	-	-	-

Screening results: PubChem BioAssay, National Center for Advancing Translational Sciences (NCATS)
